Records with an inconclusive call do not appear. A call without a number means that no potency is given here. Unmarked numbers belong to inactive results. Activity calls are given as the source filed them. The call rests on the fitted dose curve; in most records, active means well fitted curve in the direction sought with a large enough effect in the repeat runs; inconclusive means weak or mixed curves; inactive means no such curve, though single readings can be large; an effect the other way counts as inactive or inconclusive.
Molecular target: Androgen receptor (Homo sapiens) (UniProt P10275)
Assay: qHTS assay to identify small molecule antagonists of the androgen receptor (AR) signaling pathway using the MDA cell line (AID 743042; further: nearly all actives have a fitted effect of over 55% in size)
Conditions: MDA-kb2 AR-luc, MMTV luciferase, R1881 antagonist, 16 h; series mostly up to 70.3 µM
Summary of the method: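 Antagonist mode: compounds plus R1881 agonist added to MDA-kb2 AR-luc cells, incubated 16 h at 37C. Luciferase reporter luminescence quantified, with multiplexed CellTiter-Fluor readout for cell viability.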

Sequence of Androgen receptor (Homo sapiens) (P10275 whole entry, looked up): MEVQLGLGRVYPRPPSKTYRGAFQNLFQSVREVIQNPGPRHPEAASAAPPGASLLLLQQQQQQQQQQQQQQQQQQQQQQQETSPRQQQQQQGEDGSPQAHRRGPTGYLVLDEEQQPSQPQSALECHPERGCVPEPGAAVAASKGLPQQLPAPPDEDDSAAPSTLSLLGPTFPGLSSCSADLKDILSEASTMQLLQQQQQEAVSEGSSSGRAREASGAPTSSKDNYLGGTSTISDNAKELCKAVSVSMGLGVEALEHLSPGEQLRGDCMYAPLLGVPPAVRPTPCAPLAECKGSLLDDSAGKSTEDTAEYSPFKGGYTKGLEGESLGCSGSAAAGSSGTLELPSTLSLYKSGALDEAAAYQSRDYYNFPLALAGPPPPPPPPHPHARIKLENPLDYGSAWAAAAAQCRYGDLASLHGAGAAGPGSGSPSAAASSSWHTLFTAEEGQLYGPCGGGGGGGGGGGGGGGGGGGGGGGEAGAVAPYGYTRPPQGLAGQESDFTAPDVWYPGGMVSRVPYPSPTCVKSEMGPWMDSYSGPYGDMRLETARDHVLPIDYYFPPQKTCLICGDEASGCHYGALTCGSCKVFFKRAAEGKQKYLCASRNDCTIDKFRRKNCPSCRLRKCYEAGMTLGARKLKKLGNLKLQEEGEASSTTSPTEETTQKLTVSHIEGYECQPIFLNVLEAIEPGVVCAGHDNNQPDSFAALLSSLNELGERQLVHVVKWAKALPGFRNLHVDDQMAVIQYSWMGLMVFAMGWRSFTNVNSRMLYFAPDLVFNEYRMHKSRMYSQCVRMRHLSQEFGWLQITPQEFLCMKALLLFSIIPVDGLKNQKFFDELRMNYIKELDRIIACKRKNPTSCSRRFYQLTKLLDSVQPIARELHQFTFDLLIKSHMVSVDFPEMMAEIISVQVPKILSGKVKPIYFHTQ

**Q.** For `C=CCCCCCCCCCCC`, which activity change, negative = inhibition is on record?
**A.** 17.6% [at 8.47 µM]

**Q.** With `CCCCCCCCCCCCCC(=O)OC` as the compound, how does the outcome read?
**A.** inactive

**Q.** For `O=C(O)c1ccccc1C(=O)Nc1ccc(S(=O)(=O)Nc2nccs2)cc1`, which outcome is on record?
**A.** inactive

**Q.** For `COc1ccc(/C=N/NC(=O)c2ccncc2)cc1OC`, which outcome is on record?
**A.** inactive

**Q.** Which outcome does the source give for `O=C(CN1CCN(Cc2ccc3c(c2)OCO3)CC1)N1c2ccccc2Sc2ccccc21` here?
**A.** inactive

**Q.** With `O=C1c2ccccc2-c2ccccc21` as the compound, how does the outcome read?
**A.** inactive

**Q.** For `O=C1OC(=O)c2cc(Oc3ccc4c(c3)C(=O)OC4=O)ccc21`, which outcome is on record?
**A.** inactive

**Q.** For `Nc1cc(C(=O)O)ccc1Cl`, which outcome is on record?
**A.** inactive

System: not listed separately
Assay: qHTS assay to identify small molecule antagonists of the thyroid receptor (TR) signaling pathway - cell viability counter screen (AID 743064); further: nearly all actives have a fitted effect of over 50% in size; further: potency means the concentration at half of the fitted maximal effect
Conditions: GH3.TRE-Luc viability, CellTiter-Fluor, 24 h; series mostly up to 70.3 µM
Summary of the method: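 CellTiter-Fluor readout, 30 min at 37 °C/5% CO2, following 23.5 h incubation of GH3.TRE-Luc cells with test compound and 1 nM T3 (final).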

**Q.** Which Potency does the source give for `CCN(CCO)c1cccc(C)c1` here?
**A.** inactive

**Q.** Which Potency does the source give for `FC(F)(F)/C(=N\OCC1OCCO1)c1ccc(Cl)cc1` here?
**A.** inactive

**Q.** For `C=CCCCCCCCCCCC`, which activity change, negative = cytotoxic is on record?
**A.** -6.91% [at 8.44 µM]

**Q.** With `CCCCCCCCCCCCCC(=O)OC` as the compound, how does the Potency read?
**A.** inactive

**Q.** With `CNC(=O)C(c1ccccc1)c1ccccc1` as the compound, how does the Potency read?
**A.** inactive

**Q.** With `Cc1nc(C)nc(N2C[C@@H](C)N(c3ccnc([C@@H](C)O)n3)[C@@H](C)C2)n1` as the compound, how does the Potency read?
**A.** inactive

**Q.** Which Potency does the source give for `NS(=O)(=O)c1cc2c(cc1Cl)NC(C(Cl)Cl)NS2(=O)=O` (stereo not drawn) here?
**A.** inactive

**Q.** With `COc1ccc(/C=N/NC(=O)c2ccncc2)cc1OC` as the compound, how does the Potency read?
**A.** inactive

**Q.** Which Potency does the source give for `O=C(CN1CCN(Cc2ccc3c(c2)OCO3)CC1)N1c2ccccc2Sc2ccccc21` here?
**A.** 29.8 µM (active)

**Q.** Which Potency does the source give for `O=C1c2ccccc2-c2ccccc21` here?
**A.** inactive

**Q.** For `CC(C)COC(=O)/C=C/c1ccccc1`, which Potency is on record?
**A.** inactive

**Q.** With `CN(C1CCCCC1)S(=O)(=O)c1ccccc1N` as the compound, how does the Potency read?
**A.** inactive

**Q.** With `Nc1cc(C(=O)O)ccc1Cl` as the compound, how does the Potency read?
**A.** inactive

**Q.** With `CCc1nccnc1C` as the compound, how does the Potency read?
**A.** inactive

**Q.** With `CC(=O)OCCCc1ccccc1` as the compound, how does the Potency read?
**A.** inactive
